Assay results from the supplement of paper PMC10981050.
“And” between values parts separate entries of the source, which are not always exact repeats. Equal entries are not always repeated. Structures can show the parent of a compound that is named as a salt.

How the values were obtained:
Assay in all cases: cell viability relative to vehicle control; higher = less cytotoxic
Settings in all cases: 10 µM
[1] = system: K562
Summary of the method: (§1)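 After removal of identity-inconsistent compounds, the Selleck bioactive, kinase and epigenetic probe libraries were screened on CRISPR-edited mutant clones and isogenic wild-type clones of four leukaemia lines. Plates were 384-well, each well holding 2000 cells in 50 µL medium and receiving a single 10 µM acoustically dispensed dose. CellTiter-Glo luminescence was read 48 h later, after the supernatant was taken off. Genedata Screener was used to express viability as percent of the on-plate vehicle control.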

[2] = system: MARIMO
Summary of the method: as §1

[3] = system: MOLM14
Summary of the method: as §1

[4] = system: OCI-AML2
Summary of the method: as §1

Structure (SMILES) | cell viability ([1]; SRSF2 genotype: SRSF2 P95H/wt) | cell viability ([1]; SRSF2 genotype: SRSF2 wt/wt) | cell viability ([2]; SRSF2 genotype: SRSF2 P95H/wt) | cell viability ([2]; SRSF2 genotype: SRSF2 wt/wt) | cell viability ([3]; SRSF2 genotype: SRSF2 P95H/wt) | cell viability ([3]; SRSF2 genotype: SRSF2 wt/wt) | cell viability ([4]; SRSF2 genotype: P95H/wt) | cell viability ([4]; SRSF2 genotype: wt/wt)
CO/N=C(\C(=O)N[C@@H]1C(=O)N2C(C(=O)OC(C)OC(C)=O)=C(COC(N)=O)CS[C@H]12)c1ccco1 (stereo partly specified) [Cefuroxime axetil] | 103% and 102% | 96.2% | 99.6% | 104% | 101% | 107% | 111% | 105%
COc1c(C)cnc(Cn2cnc3c(Cl)nc(N)nc32)c1C | 21.6% and 31% | 29.2% | 32.7% | 25.9% | 2.67% | 2.88% | 18.4% | 22.2%
COc1c(O[C@@H]2O[C@H](CO)[C@@H](O)[C@H](O)[C@H]2O)cc2occ(-c3ccc(O)cc3)c(=O)c2c1O [Tectoridin] | 93% and 87.4% | 84.8% | 94.4% | 95.3% | 91.8% | 96.1% | 91% | 97.8%
CCC(C)CC(C)CCCCCCCCC(=O)NC1CC(O)C(O)NC(=O)C2C(O)CCN2C(=O)C(C(O)CC(N)=O)NC(=O)C(C(O)C(O)c2ccc(O)cc2)NC(=O)C2CC(O)CN2C(=O)C(C(C)O)NC1=O (stereo unspecified) [Pneumocandin B0] | 96.7% and 91.6% | 90% | 97% | 95.1% | 93.5% | 98.7% | 95.7% | 91.8%
Cc1cnc(Nc2ccc(N3CCN(C)CC3)cc2)nc1Nc1cccc(S(=O)(=O)NC(C)(C)C)c1 | 0.99% and 2.2% | 2.6% | 17.1% | 16.1% | 0.12% | 0.18% | 0.19% | 2.96%
COc1cc(O)cc2c1C(=O)C[C@@H](c1ccccc1)O2 [Alpinetin] | 107% and 103% | 96.5% | 101% | 109% | 109% | 110% | 102% | 106%
O=C(Nc1ccc(O)c(C(=O)O)c1)c1cccc(NC(=O)c2ccco2)c1 | 103% and 105% | 99.4% | 97.2% | 100% | 104% | 102% | 105% | 105%
COc1ccccc1Oc1c(NS(=O)(=O)c2ccc(C(C)(C)C)cc2)nc(-c2ncccn2)nc1OCCO [Bosentan Hydrate] | 99.5% and 99.8% | 98.6% | 97.3% | 104% | 97.1% | 105% | 112% | 95.2%
NC(=O)c1cn(Cc2c(F)cccc2F)nn1 [Rufinamide (Banzel)] | 101% and 104% | 106% | 106% | 108% | 107% | 107% | 113% | 103%
CN(C)CCSSCCNC(=O)C1CCN(C(=O)CSc2ccc(Cl)cc2)CC1 | 82% and 85.7% | 81.6% | 68% | 86.9% | 91.8% | 95.1% | 89.8% | 79.5%
Fc1ccc(-c2c3cccc(C(F)(F)F)c3nn2Cc2ccc(F)cc2Cl)cc1 | 95.4% and 91.2% | 90.1% | 97.2% | 114% | 94.2% | 98% | 114% | 120%
COC(=O)C1=C(C#N)NC(C)=C(C(=O)OC(C)C)C1c1cccc([N+](=O)[O-])c1 (stereo unspecified) [Nilvadipine (ARC029)] | 81.2% and 85.3% | 80.7% | 76% | 79.7% | 80.9% | 84.7% | 103% | 97.2%
COc1ccc(COc2cc3oc(=O)c4cc(C(C)O)ccc4c3cc2OC)cc1 (stereo unspecified) [Palomid 529] | 101% and 111% | 104% | 105% | 103% | 102% | 101% | 106% | 97.2%
OC[C@H]1O[C@H](OCC2O[C@@H](O)[C@H](O)[C@@H](O)[C@@H]2O)[C@H](O)[C@@H](O)[C@H]1O (stereo partly specified) [Melibiose] | 108% and 104% | 106% | 105% | 110% | 101% | 108% | 98.5% | 103%
O=C(O)CCc1ccc(O)cc1 [Phloretic acid] | 99.4% and 99.9% | 94.6% | 93.9% | 104% | 109% | 103% | 99.2% | 105%
O=C(O)[C@@]1(CCCCCCOc2ccc(Cl)cc2)CO1 [Etomoxir (Na salt)] | 113% and 110% | 115% | 104% | 110% | 106% | 108% | 107% | 96.8%
CCCc1cc(C)[nH]c(=O)c1CNC(=O)c1cc(-c2ccc(N3CCN(C)CC3)nc2)nc2c1cnn2C(C)C | 15.9% and 4.45% | 20.9% | 85.6% | 47.7% | 55.9% | 78.5% | 0.4% | 0.41%
C[C@H](Oc1ccc(S(C)(=O)=O)cc1C(=O)N1CCN(c2ncc(C(F)(F)F)cc2F)CC1)C(F)(F)F | 105% and 98.9% | 95% | 97.1% | 107% | 97.3% | 105% | 101% | 104%
C[C@@H](Nc1cc(F)cc(F)c1)c1cc(C(=O)N(C)C)cc2c(=O)cc(N3CCOCC3)oc12 | 87% and 91.9% | 85.5% | 52% | 47.3% | 42.3% | 51.1% | 25.5% | 37.4%
Cc1cnc(NC(=O)Nc2cc(Br)c(C)cc2OC[C@@H]2CNCCO2)cn1 | 8.35% and 7.58% | 8.76% | 20.6% | 8.01% | 10.8% | 6.96% | 12.8% | 12.1%
O=C(CCNC(=O)c1ccc(OC(F)(F)F)cc1)N[C@@H]1CCCc2ccccc21 | 105% and 110% | 91.3% | 96% | 105% | 93.7% | 94.6% | 93.8% | 106%

Structure (SMILES) | cell viability ([1]; SRSF2 genotype: SRSF2 P95H/wt) | cell viability ([1]; SRSF2 genotype: SRSF2 wt/wt) | cell viability ([2]; SRSF2 genotype: SRSF2 P95H/wt) | cell viability ([2]; SRSF2 genotype: SRSF2 wt/wt) | cell viability ([3]; SRSF2 genotype: SRSF2 P95H/wt) | cell viability ([3]; SRSF2 genotype: SRSF2 wt/wt) | cell viability ([4]; SRSF2 genotype: P95H/wt) | cell viability ([4]; SRSF2 genotype: wt/wt)
C[C@H](N[C@@H](CCc1ccccc1)C(=O)O)C(=O)N1CCC[C@H]1C(=O)O [Enalaprilat dihydrate] | 103% and 100% | 100% | 98.7% | 109% | 102% | 103% | 99.4% | 108%
C[C@]1(c2nc3c(C(N)=O)cccc3[nH]2)CCCN1 [ABT-888 (Veliparib)] | 93.1% and 93% | 89.4% | 91% | 96.5% | 82.4% | 79% | 70.2% | 83.5%
C=C1CCC2C(C)(COC(=O)CCC(=O)O)C(OC(=O)CCC(=O)O)CCC2(C)C1C=CC1=CCOC1=O (stereo unspecified) [Dehydroandrographolide Succinate] | 114% and 108% | 111% | 101% | 101% | 109% | 107% | 106% | 105%
CCCCCC(O)C=CC1C(O)CC(=O)C1CCCCCCC(=O)O (stereo unspecified) [Alprostadil(Caverject)] | 69.3% and 64.4% | 84.2% | 82.4% | 73.2% | 50.1% | 22.4% | 80.3% | 62.1%
CS(=O)(=O)c1ccc(C(=O)Nc2ccc(Cl)c(-c3ccccn3)c2)c(Cl)c1 [Vismodegib (GDC-0449)] | 93.4% and 96.9% | 96.7% | 101% | 104% | 103% | 104% | 96% | 92.9%
C=C(C)[C@@H]1CC[C@]2(C=O)CC[C@]3(C)[C@H](CC[C@@H]4[C@@]5(C)CC[C@H](O)C(C)(C)[C@@H]5CC[C@]43C)[C@@H]12 [Betulinicaldehyde] | 101% and 97.2% | 102% | 95.1% | 94.2% | 103% | 98% | 94.5% | 92%
Cc1cc(C)cc(Oc2ccc(CNC(=O)[C@H](C)N)cc2C)c1 | 85.9% and 95.5% | 93.9% | 86.5% | 87.8% | 78.1% | 94.3% | 75.5% | 83.3%
Oc1ccc2ccccc2c1SSc1c(O)ccc2ccccc12 | 62.1% and 81.6% | 83.9% | 32.7% | 29.7% | 18.9% | 29.6% | 31.8% | 31.2%
CNC[C@H](O)[C@@H](O)[C@H](O)[C@H](O)CO.CNC[C@H](O)[C@@H](O)[C@H](O)[C@H](O)CO.O=C([O-])CN(CCN(CC(=O)[O-])CC(=O)O)CCN(CC(=O)[O-])CC(=O)O.[Gd+3] [Gadopentetate Dimeglumine] | 96.2% and 95.2% | 101% | 94.1% | 98.4% | 99.2% | 98% | 98.2% | 97.7%
CN1C(=O)[C@@H](NC(=O)c2n[nH]c(Cc3ccccc3)n2)COc2ccccc21 | 97.3% and 106% | 103% | 103% | 105% | 103% | 106% | 106% | 106%
CC(O)c1ccc(S(=O)(=O)NC(=O)NC2CCCCC2)cc1 (stereo unspecified) [Hydroxyhexamide] | 106% and 96% | 107% | 103% | 99% | 101% | 104% | 104% | 106%
COC(=O)C1=C(C)NC(C)=C(C(=O)OCCN2CCN(C(c3ccccc3)c3ccccc3)CC2)C1c1cccc([N+](=O)[O-])c1 (stereo unspecified) [Manidipine (Manyper)] | 75.7% and 63.9% | 53.3% | 60.2% | 58.5% | 73.9% | 64.2% | 29.8% | 41%
CCC[C@H](Nc1nc(-c2ccc(NC(=O)NCC)c(OC)c2)ncc1C)c1cccnc1 | 10.5% and 35.4% | 31.9% | 7.27% | 10% | 1.24% | 1.12% | 0.85% | 2.78%
CN1CCCN(C(=O)c2cccc(-c3ccc(/C=C4/C(=O)Nc5ccc(Cl)cc54)o3)c2)CC1 | 0.32% | 0.41% | 0.26% | 0.37% | 0.32% | 0.29% | 0.21% | 0.42%
Nc1[nH]c(=O)ncc1Br [5-Bromocytosine] | 102% and 99.4% | 105% | 101% | 103% | 104% | 105% | 98.1% | 108%
O=C(NC1CCN(CCCCC2(C(=O)NCC(F)(F)F)c3ccccc3-c3ccccc32)CC1)c1ccccc1-c1ccc(C(F)(F)F)cc1 [Lomitapide] | 0.51% and 0.47% | 0.4% | 0.42% | 0.43% | 0.37% | 0.37% | 0.35% | 0.46%
O=C(O)[C@H]1CSC(c2nc3ccc(O)cc3s2)=N1 [D-Luciferin] | 90.6% and 83.7% | 92.3% | 82.4% | 92.8% | 85.8% | 90.7% | 86.7% | 87.9%
Cc1cc(C(C)Nc2ccccc2)c2nc(N3CCOCC3)cc(=O)n2c1 (stereo unspecified) | 92.6% and 97.6% | 93.3% | 90.7% | 90.4% | 70.9% | 69% | 73.4% | 76.6%
O=C(c1ccc(OCCN2CCCCC2)cc1)c1c(-c2ccc(O)cc2)sc2cc(O)ccc12 [Evista (Raloxifene Hydrochloride)] | 75.3% and 80.4% | 81.3% | 79.3% | 77.8% | 76.2% | 81.3% | 82.7% | 77.2%
Cc1nnc(NS(=O)(=O)c2ccc(N)cc2)s1 [Sulfamethizole (Proklar)] | 109% and 97.9% | 104% | 107% | 106% | 100% | 107% | 108% | 111%
O=c1ncn2nc(Sc3ccc(F)cc3F)ccc2c1-c1c(Cl)cccc1Cl | 84.8% and 86.8% | 83.6% | 77.9% | 84% | 82.1% | 92.9% | 64.1% | 68.6%
